In PubChem BioAssay AID1851 (National Center for Advancing Translational Sciences (NCATS), 2009):
Where “and” joins values, the source holds several entries; their conditions need not be identical. Identical values can stand only once. Out of some 16,000 compounds screened, about 2,600 (16%) were called active. About 20% were inconclusive and are not listed. Calls come from the whole dose curve; as a rule, active = well fitted curve in the direction sought with a large enough effect; inconclusive = small, poorly fitted or top-dose-only effect, or effect the other way; inactive = no such curve, though single readings can be large or run the other way. A selection follows. The source holds several records for some structures; these can differ, active in one and inactive in another.

What follows are molecules tested against Cytochrome P450 2D6 (Homo sapiens) (UniProt P10635) (assay: Cytochrome panel assay with activity outcomes). Details: recombinant CYP, pro-luciferin dealkylation, luminescence, p450-cyp2d6; series mostly up to 57.1 µM; activity, negative = inhibition: at the top concentration.
% is set by controls: 0 for no effect and ±100 for the full control effect.

Sequence of Cytochrome P450 2D6 (Homo sapiens) (P10635 whole entry, looked up): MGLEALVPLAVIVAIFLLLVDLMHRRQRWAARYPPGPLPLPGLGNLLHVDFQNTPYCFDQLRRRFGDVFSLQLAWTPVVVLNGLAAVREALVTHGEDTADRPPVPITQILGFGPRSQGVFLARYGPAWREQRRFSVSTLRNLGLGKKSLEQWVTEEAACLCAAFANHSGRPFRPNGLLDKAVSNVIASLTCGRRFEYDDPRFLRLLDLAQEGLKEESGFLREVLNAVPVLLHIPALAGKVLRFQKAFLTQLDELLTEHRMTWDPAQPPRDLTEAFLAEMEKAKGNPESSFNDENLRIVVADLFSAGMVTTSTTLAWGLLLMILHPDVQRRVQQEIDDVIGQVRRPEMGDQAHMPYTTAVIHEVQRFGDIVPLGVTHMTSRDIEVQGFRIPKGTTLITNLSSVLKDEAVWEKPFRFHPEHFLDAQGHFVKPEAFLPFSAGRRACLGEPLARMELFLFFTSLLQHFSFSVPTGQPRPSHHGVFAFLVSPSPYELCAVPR

Compound	activity, negative = inhibition	AC50
Cc1cc(C)c(C(N)=O)c(SCC(=O)c2ccc(Cl)cc2)n1	-3.15% (inactive)	
CN(C(=S)Nc1ccccc1F)C1(c2ccccc2Cl)CCCCC1=O (configuration not stated)	-6.2% (inactive)	
Cn1c2c(c(=O)n(C)c1=O)C(C(F)(F)F)(C(F)(F)F)N=C(c1ccc(Cl)cc1)N2	18.2% (inactive)	
Cc1cccc(CNc2ncncc2-c2ccc3c(c2)OCO3)c1		6.31 µM (active)
Cc1ccccc1OCC(=O)N/N=C1\CCOc2c(C)cccc21	9.01% (inactive)	
COc1ccc(Oc2ncc3nc(-c4ccc(F)cc4)c(=O)n(Cc4cccs4)c3n2)cc1	-1.7% (inactive)	
O[C@@H](c1cc(-c2ccc(Cl)cc2)nc2ccccc12)[C@@H]1CCCCN1		0.631 µM (active)
CCCN(CCC)C[C@@H]1CCCCN1CCNC(=O)N1c2ccccc2C(=O)Nc2cccnc21		2.51 µM (active)
Cn1cc(/C=C2/SC(=O)N(CC(=O)Nc3ccc4c(c3)OCO4)C2=O)c2ccccc21	-6.65% (inactive)	
COCCNC(=O)Cn1cnc2ccc(S(=O)(=O)N3CCC(C)CC3)cc2c1=O	30.8% (inactive)	
CCn1cc(C(=O)N/N=C(/C)c2ccc(F)cc2)c(=O)c2cc(F)c(N3CCCC3)cc21	-16.1% (inactive)	
Nc1ncnc2c1ncn2[C@H]1O[C@@H](C(=O)O)[C@@H](O)[C@H]1O	2.66% [at 11.4 µM] (inactive)	
CC(Cc1ccccc1)NC(=O)CSc1nc2nc3c(cc2c(=O)n1-c1ccccc1)COC(C)(C)C3 (configuration not stated)	-28.9% (inactive)	
CC(=O)/C(=N\N=C(N)N)c1ccccc1	-4.42% [at 11.4 µM] (inactive)	
CCCCC[C@H](CC(=O)NO)C(=O)N[C@@H](C(=O)N1CCC[C@H]1CO)C(C)C	-6.29% (inactive)	
N=c1sccn1CC(=O)Nc1cccc(Oc2ccccc2)c1		1 µM (active)
COc1cc(C)nc(N2CCCC(C(=O)Nc3cc(Cl)ccc3OC)C2)n1 (configuration not stated)	-2.34% (inactive)	
Cc1ccc2nc(N3CCN(S(=O)(=O)c4ccc5c(c4)OCCO5)CC3)c(C#N)cc2c1	-8.49% (inactive)	
CN1CCN(CC(=O)N2c3ccccc3C(=O)Nc3cccnc32)CC1		inactive and 31.6 µM (active)
CCOC(=O)C1=C(CSc2nc(-c3ccccc3)ccc2C#N)OC(N)=C(C#N)C1c1ccc(OC)cc1 (configuration not stated)	-9.31% (inactive)	
Cc1ccc(Oc2nc(-c3ccccc3)ncc2S(C)(=O)=O)cc1	-12.2% (inactive)	
CC(=O)N(/N=C1\Sc2ccccc2C1=O)c1ccccc1C	14.4% (inactive)	
O=c1[nH]c(=S)[nH]nc1Cc1ccccc1	4.49% (inactive)	
COc1ccc(C(=O)Nc2nc3c(s2)Cc2cc(OC)ccc2-3)cc1	-14.7% (inactive)	
CN(C(=S)NC(=O)c1ccccc1Br)C1CCCCC1	-19% (inactive)	
O=c1oc2c(CN3CCOCC3)c(O)ccc2c2ccccc12		2 µM (active)

Compound	activity, negative = inhibition	AC50
CC1CCN(c2cc(N3CCC(C)CC3)c([N+](=O)[O-])cc2/C=C(\C#N)c2nn(-c3ccccc3)c(N)c2C#N)CC1	9.51% (inactive)	
CCOC(=O)c1ccc(Nc2nc(C(=O)OCC)nc3ccccc23)cc1		3.98 µM (active)
CC(=O)NCCNc1ncnc2ccc(-c3ccccc3C#N)cc12	-9.82% (inactive)	
CCCC(=O)Nc1nc2n(n1)C(c1ccccc1)CC(=O)N2 (configuration not stated)	22.6% (inactive)	
CCc1c(C(C)O)oc2ccc3c(C)cc(=O)oc3c12 (configuration not stated)	9.69% (inactive)	
Cc1ccc(C)c(N2CCN(C(=O)c3ccc4nc(-c5ccco5)c(-c5ccco5)nc4c3)CC2)c1		3.16 µM (active)
COc1ccc(CNC(C)(C)C)cc1Cl	-20.5% (inactive)	
Cc1ccccc1Cn1cc(NC(=O)CSc2nc3c(c(C(F)(F)F)n2)CCc2ccccc2-3)cn1	-12.6% (inactive)	
CCn1c(CC(C)C)n[nH]c1=S	-7.94% (inactive)	
Cc1ccccc1-c1nc(N(C)Cc2ccco2)c2ccccc2n1		3.16 µM (active)
CCOCCCn1cnc2c(c1=O)c1nc3ccccc3nc1n2-c1ccccc1	-6.76% (inactive)	
C/C(Cl)=C\Cn1c(N2CCCC2)nc2c1c(=O)[nH]c(=O)n2C	-1.19% (inactive)	
CC(=O)NCCNc1nc(-c2ccc(C(=O)N(C)C)cc2)nc2ccccc12	-4.75% (inactive)	
NNC(=O)[C@@H](O)[C@H](O)[C@H](O)CO	17.4% [at 11.4 µM] (inactive)	
CN(C)CCNC(=S)Nc1cccc(Cl)c1	-23.3% (inactive)	
O=c1c2ccccc2c(-c2ccccc2)nn1Cc1ccc(Cl)cc1		11.2 µM (active)
COC(=O)[C@H](C)NC(=O)[C@@H](C)CO	-0.424% [at 11.4 µM] (inactive)	
CC(C)OCCCN1CN(S(=O)(=O)c2cccc(Cl)c2)c2nc3ccccc3nc21	-18.4% (inactive)	
Cc1ccccc1OCC(=O)NC(=S)Nc1ccc(N2CCOCC2)c(Cl)c1	-1.79% (inactive)	
Cn1c([N+](=O)[O-])cnc1CN1CCN(CCO)CC1	10.5% [at 11.4 µM] (inactive)	
Cc1ccc(NC(=O)c2sccc2SCc2cccc(C(F)(F)F)c2)cc1	1.61% (inactive)	
COc1ccc(CCN2C(=O)C(Oc3ccccc3C)C2c2ccc3c(c2)OCO3)cc1OC (configuration not stated)		14.1 µM (active)
CO[C@H]1C[C@@H]2C[C@H](O)C[C@@H](CC(=O)O[C@@H](/C=C\CC(C)C)C[C@@H]3CC[C@H](C)[C@@H](C1)O3)O2	-2.62% [at 11.4 µM] (inactive)	
CC(C)(C)OC(=O)COc1cc(OCC(=O)OC(C)(C)C)c2c(=O)cc(-c3ccccc3)oc2c1	4.28% (inactive)	
Cc1scc2c1N(C(=O)CN1CCN(C)CC1)c1ccccc1NC2=O		inactive and 5.01 µM (active)
Cc1ccc2nc(NC(=O)COC(=O)CSc3nc(C)cc(C)n3)sc2c1	-23.1% (inactive)	
